Shown are actives, neighbours in structure and some others; about 19% of the full set was active somewhere.
HepG2 tox: kills HepG2 cells in TGF-b inhibitor counter-screen; hit rate 0.76% among 410,000; HepG2 CAGA-GFP viability, ATP luminescence, 18 h; Potency, µM (highest dose often 46.1 µM), for inactives: at the top dose activity change, negative = cytotoxicity, most hits filed as cytotoxic; also: potency is read from the fitted curve at half-maximal effect
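HepG2 CAGA-GFP cells (1000/well, DMEM with 1% FBS) received compound, then TGF-beta at 500 pg/mL final, and were incubated 18 hours at 37 degrees C. Viability was read by CellTiter-Glo luminescence. Media-only wells were set as complete cell-killing and DMSO as no toxicity.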
IL-1B inflam inh: blocks inflammasome-driven IL-1 beta release. THP-1 LPS/ATP IL-1B secretion, AlphaLISA, 16 h; stronger effect = lower value. hit rate 4.7% among 360,000. activity change, % at 57.5 µM; in the data active = activity change below about -50%; inconclusive = mostly about -30% to -49%; also: % is scaled to controls: 0 for no effect and ±100 for the full control effect
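THP-1 cells pretreated 1 hr with compounds (up to 57.5 uM final), then stimulated with LPS (250 ng/mL final) plus ATP (1.25 mM final); secreted IL-1B measured by AlphaLISA after 16 hr, decreased signal indicating inhibition.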
TDP1 cell CPT: DT40-hTDP1 cell growth loss with CPT; hit rate 12% among 420,000; chicken DT40 Tdp1-/-;hTDP1 cells + 20 nM CPT, ATP luminescence, 48 h; AID 686979; Potency, µM (doses to about 46.2 µM), for the others: at the highest dose activity change, negative = growth inhibition, usual class: inhibitors; also: potency is read from the fitted curve at half-maximal effect; % is scaled to controls: 0 for no effect and ±100 for the full control effect; nearly all actives have a fitted effect of over 55% in size
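Chicken DT40 Tdp1-/- cells complemented with human TDP1, 400 cells/well, exposed to compounds plus 20 nM camptothecin for at least 48 h at 37 C; viability read as ATP content by CellTiter-Glo luminescence.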
TDP1 cell noCPT: qHTS for Inhibitors of human tyrosyl-DNA phosphodiesterase 1 (TDP1): qHTS in cells in absence of CPT; hit rate 15% among 420,000; Potency, µM (titrated, usually from 46.2 µM), inactives show at the highest dose activity change, negative = growth inhibition, hits mostly inhibitors; DT40 Tdp1-/- hTDP1 cells, no CPT, ATP luminescence, 48 h; AID 686978, 2013; also: potency is read from the fitted curve at half-maximal effect; % is scaled to controls: 0 for no effect and ±100 for the full control effect; nearly all actives have a fitted effect of over 55% in size
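Luminescent ATP content (CellTiter-Glo) served as the growth readout. Knockout chicken DT40 cells expressing human TDP1 were exposed to compounds without camptothecin for a minimum 48 hr at 37 °C.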
TDP1 inh: TDP1 (human) enzyme inhibition; AID 485290; Potency, µM (top dose mostly 130 µM), without a hit: at the top dose activity change, negative = inhibition, actives largely listed as inhibitors; recombinant TDP1, AlphaScreen DNA substrate cleavage; hit rate 0.28% among 350,000; also: potency is read from the fitted curve at half-maximal effect; % is scaled to controls: 0 for no effect and ±100 for the full control effect; nearly all actives have a fitted effect of over 40% in size
Target sequence (Q9NUW8 whole entry, looked up): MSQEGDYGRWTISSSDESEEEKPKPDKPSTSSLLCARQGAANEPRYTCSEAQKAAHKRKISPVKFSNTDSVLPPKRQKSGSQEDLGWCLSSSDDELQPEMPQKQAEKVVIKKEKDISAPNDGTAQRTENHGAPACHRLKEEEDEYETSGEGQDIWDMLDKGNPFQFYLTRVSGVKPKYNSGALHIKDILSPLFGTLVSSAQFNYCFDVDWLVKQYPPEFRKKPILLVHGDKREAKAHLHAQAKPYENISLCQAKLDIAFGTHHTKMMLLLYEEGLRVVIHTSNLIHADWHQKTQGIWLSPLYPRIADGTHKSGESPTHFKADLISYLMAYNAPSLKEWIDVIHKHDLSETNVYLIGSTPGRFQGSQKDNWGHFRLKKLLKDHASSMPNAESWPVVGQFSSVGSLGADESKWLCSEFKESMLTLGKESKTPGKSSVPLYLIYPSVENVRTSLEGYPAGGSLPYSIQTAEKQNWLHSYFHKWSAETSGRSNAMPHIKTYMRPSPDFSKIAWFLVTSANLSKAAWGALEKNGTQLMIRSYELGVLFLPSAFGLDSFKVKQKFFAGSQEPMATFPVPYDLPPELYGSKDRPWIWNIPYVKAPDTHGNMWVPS
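Recombinant human Tdp1 (E. coli-expressed, 1 nM final) preincubated with compounds 15 min at room temperature, then 5'-biotin/3'-phosphotyrosine-FITC DNA substrate (15 nM final) added for 5 min. AlphaScreen beads (10 ug/ml final) added 10 min; cleavage lowers signal.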
TGFb SMAD3 inh: blocks TGF-b signaling; hit rate 1.2% among 410,000; Potency, µM (top dose mostly 46.1 µM), without a hit: at the top dose activity, negative = inhibition, most hits filed as inhibitors; HepG2 CAGA-GFP TGF-b/SMAD3 reporter, GFP fluorescence, 18 h; TGF-beta stimulated, 500 pg/mL final; also: potency is read from the fitted curve at half-maximal effect; % is scaled to controls: 0 for no effect and ±100 for the full control effect; nearly all actives have a fitted effect of over 65% in size
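Inhibition of TGF-beta-driven CAGA-GFP reporter expression in HEPG2 cells is measured by cellular GFP fluorescence after 18 h stimulation with 500 pg/mL recombinant TGF-beta in 1% FBS medium at 37 degrees C.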
* hit, by the source's call; ? = inconclusive; / = no result given; [ ] = remark or other dose. Unless noted, calls follow the shape of the dose curve; as a rule, active = well fitted curve in the direction sought with a large enough effect; inconclusive = small, poorly fitted or top-dose-only effect, or another doubt; inactive = no such curve, though single readings can be large; an effect the other way counts as inactive or inconclusive.

SMILES | HepG2 tox | IL-1B inflam inh | TDP1 cell CPT | TDP1 cell noCPT | TDP1 inh | TGFb SMAD3 inh
CCOC(=O)C1CCCN(C(=O)Cn2cnc3sc(C)c(S(=O)(=O)N4CCOCC4)c3c2=O)C1 (configuration not stated) | 1% | -53* | 0% | -9% | 5% | 2%
Cc1ccc(S(=O)(=O)N2CCN(c3nc(-c4ccc(CN5CCNCC5)s4)nc4ccccc34)CC2)cc1 | -98% | / | ? | 22µM* | / | ?
CCOC(=O)C1CCN(C(=O)c2ccc3c(c2)N=C(CC)c2cc(C)ccc2S3)CC1 | -21% | / | 15µM* | ? | 2% | 10µM*
O=C(CCc1nc2ccccc2c(=O)[nH]1)Nc1nnc(SCc2ccc(Cl)cc2)s1 | -2% | 16 | -25% | ? | -12% | 1%
COc1ccc2nc(-c3ccc(N)cc3)[nH]c2c1 | -18% | ? | ? | ? | -6%[56.1 µM] | 6%
COC(=O)c1ccccc1NC(=O)c1ccc2nc(Cc3ccccc3)oc2c1 | 1% | / | ? | ? | 2% | -1%
FC(F)(F)c1cccc(Cc2noc(CN(Cc3ccccn3)CC3CCCO3)n2)c1 (configuration not stated) | -21% | 4 | 21µM* | 21µM* | / | -22%
Cc1cc(C)cc(-n2ccn(CC(=O)c3ccc(F)cc3)c(=O)c2=O)c1 | -6% | / | 3% | 8% | 1% | -10%
O=C(NCCc1ccccc1F)C1C(=O)Nc2ccccc2C(=O)N1C1CCCCC1 (configuration not stated) | / | 0 | 6% | -10% | / | /
Cc1ccc(CNC(=O)c2c(Nc3c(C)cccc3C)sc(C(=O)c3ccccc3)c2N)cc1 | -60% | / | 8.2µM* | 15µM* | 4% | 13µM*
O=C(Nc1ccc(Oc2ccccc2)cc1)C1CCN(S(=O)(=O)c2ccccc2)CC1 | -36% | / | ? | 9.2µM* | / | -14%
CC(C)c1ccc(NC(=O)C(c2ccc3c(c2)OCO3)N2CCN(C(=O)c3ccco3)CC2)cc1 (configuration not stated) | -1% | -24 | ? | ? | 9% | 4%
Cc1cccc(CCNc2ncnc3onc(-c4ccc(Cl)cc4)c23)c1 | -8% | / | ? | 18µM* | 1% | -4%
CCOc1ccc(-n2cnc3sc4c(c3c2=O)CCCC4)cc1 | 6% | -63* | ? | ? | / | -13%
Cc1ccccc1C(=O)Nc1ccc(C(=O)NNC(=O)CCCOc2ccc(Cl)cc2Cl)cc1 | -17% | -13 | ? | -23% | / | 12%
CC1Cc2ccccc2N1C(=O)C1CCCN(S(=O)(=O)c2cccc3nsnc23)C1 (configuration not stated) | -15% | -13 | ? | 15µM* | 6% | -12%
Cc1ccc(NC(=O)/C(C#N)=C/c2cccs2)c(C)c1 | 4% | -11 | -3% | -9% | 3% | -4%
O=C(Nc1ccccc1N1CCOCC1)c1cccc2c(Br)cccc12 | -6% | -3 | ? | 18µM* | / | ?
CCC(C)NC(=S)N(CCc1ccccc1)Cc1cc2cc(OC)c(OC)cc2[nH]c1=O (configuration not stated) | -5% | ? | ? | 18µM* | 5% | ?
C=CCn1c(O)c(N=NC(=S)Nc2cccc(C)c2)c2ccccc21 | 2% | -6 | 2.1µM* | 1.8µM* | -3% | ?
CCc1nc2c(OCc3ccccc3)cccn2c1N(C)C(=O)Nc1ccccc1OC | -18% | -4 | ? | ? | / | -1%
O=C(CNC(=O)c1ccc(-c2ccccc2)cc1)OCc1c(F)cccc1Cl | 2% | 30 | -15% | 9% | -3% | -5%
COc1ccc(C(=O)Nc2cc(C)on2)cc1[N+](=O)[O-] | 8% | -13 | 11% | -4% | 5% | 11%

High-throughput results deposited in PubChem BioAssay by National Center for Advancing Translational Sciences (NCATS).
